This is an account of results in PubChem BioAssay (Tox21).

Each structure is given as a SMILES string. “And” between values parts separate entries of the source, which are not always exact repeats. Equal values may be shown once. Records with an inconclusive call do not appear. Where a call stands in place of a potency, no number is given. Some structures have more than one record in an assay (separate samples or runs), and their calls can disagree. The source made the active and inactive calls. Calls follow the shape of the dose curve; as a rule, active = well fitted curve in the direction sought with a large enough effect in the repeat runs; inconclusive = weak or mixed curves; inactive = no such curve, though single readings can be large; an effect the other way counts as inactive or inconclusive.
Potency is read from the fitted curve at half-maximal effect.

Nuclear receptor subfamily 1 group I member 2 (Homo sapiens), sequence (O75469 whole entry, looked up): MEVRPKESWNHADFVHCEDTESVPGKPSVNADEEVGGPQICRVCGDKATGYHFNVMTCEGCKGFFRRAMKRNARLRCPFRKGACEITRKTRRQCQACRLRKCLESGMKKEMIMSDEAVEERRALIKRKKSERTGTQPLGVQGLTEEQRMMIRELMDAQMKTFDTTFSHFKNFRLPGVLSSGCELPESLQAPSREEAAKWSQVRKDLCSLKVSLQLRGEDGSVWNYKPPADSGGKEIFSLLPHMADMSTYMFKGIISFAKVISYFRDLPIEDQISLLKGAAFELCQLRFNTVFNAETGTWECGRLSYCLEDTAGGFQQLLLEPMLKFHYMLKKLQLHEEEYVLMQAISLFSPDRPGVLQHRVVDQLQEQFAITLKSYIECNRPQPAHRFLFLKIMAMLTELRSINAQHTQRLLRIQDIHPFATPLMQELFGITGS

System in the first test: not listed separately
The test is described as follows: Caspase-3/7 induction in HepG2 cells by small molecules, qHTS cell viability counter screen (AID 1346981). Also: nearly all actives have a fitted effect of over 30% in size. Conditions: CellTiter-Fluor fluorescence, 17 h; series mostly up to 92.4 µM; activity change, negative = cytotoxicity: at the top concentration. Summed up:
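Fluorescence read-out of live-cell protease activity (CellTiter-Fluor) after 1 hr with reagent. This was measured in the same wells as the caspase-3/7 luminescence, on HepG2 cells exposed to DMSO-dissolved compounds for 16 hr at 37 C.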
`CCOCCOCCO`: the Potency result is “inactive”. Consider `CC1=CCC(C(C)(C)O)CC1` (configuration not stated), for which the Potency entry was “inactive”.

In the case of `CC(=O)Oc1ccccc1C(=O)Nc1ncc([N+](=O)[O-])s1`, the Potency is 15.7 µM (active) and 21.1 µM (active). Consider `CC(=O)c1ccccn1`, for which the “activity change, negative = cytotoxicity” value is -1.34% (inactive). On to `Cc1cccc(N(C)C(=S)Oc2ccc3ccccc3c2)c1`, for which the Potency result is “inactive”. In the case of `NC=O`, the Potency result was “inactive”. For `COc1ccc(OC)c(C(O)CNC(=O)CN)c1` (configuration not stated), the “activity change, negative = cytotoxicity” value is 0.826% [at 42.5 µM] (inactive). Consider `O=CCCCC=O`, for which the Potency result was “inactive”. In the case of `COc1ccc(C(=O)CC(=O)c2ccc(C(C)(C)C)cc2)cc1`, the “activity change, negative = cytotoxicity” value is -1.25% [at 42.5 µM] (inactive). The same measure, in the same setting: next, `Cc1[nH]c(=O)c(C#N)cc1-c1ccncc1`: 6.28% [at 42.5 µM] (inactive). Turning to `CNCCCC12CCC(c3ccccc31)c1ccccc12`, the Potency is 61.1 µM (active).

For `C#C[C@]1(O)CC[C@H]2[C@@H]3CCC4=Cc5oncc5C[C@]4(C)[C@H]3CC[C@@]21C`, the “activity change, negative = cytotoxicity” value was -1.93% [at 42.5 µM] (inactive). As for `Nc1ncnc2nc[nH]c12`, the Potency result was “inactive”. Regarding `O=C(COc1ccc(Cl)cc1)N1CCN(Cc2ccc3c(c2)OCO3)CC1`, the “activity change, negative = cytotoxicity” value is -5.46% [at 42.5 µM] (inactive). Turning to `Cc1c(C(N)=O)cc([N+](=O)[O-])cc1[N+](=O)[O-]`, the Potency entry was “inactive”. As to `O=Cc1ccccc1O`, the “activity change, negative = cytotoxicity” value is 4.67% (inactive). Take `C[Si](C)(C)O[Si](C)(C)C`: the “activity change, negative = cytotoxicity” value is 6.26% (inactive). For the compound `O=C(O)c1ccccc1Nc1cccc(C(F)(F)F)c1`, the Potency entry was “inactive”. Consider `CN(C)CCN(Cc1cccs1)c1ccccn1`, for which the Potency result is “inactive”. As to `O=C(/C=C/c1ccccc1)OCc1ccccc1`, the Potency entry was “inactive”.

Take `CCCC(=O)O`: the Potency result was “inactive”.

As for `C[C@]12CC[C@H]3[C@@H](CCC4=CC(=O)CC[C@@]43C)[C@@H]1CC[C@@H]2C(=O)CO`, the Potency result is “inactive”. As for `OC[C@H]1O[C@@H]2O[C@H]3[C@H](O)[C@@H](O)[C@@H](O[C@H]4[C@H](O)[C@@H](O)[C@@H](O[C@H]5[C@H](O)[C@@H](O)[C@@H](O[C@H]6[C@H](O)[C@@H](O)[C@@H](O[C@H]7[C@H](O)[C@@H](O)[C@@H](O[C@H]8[C@H](O)[C@@H](O)[C@@H](O[C@H]1[C@H](O)[C@H]2O)O[C@@H]8CO)O[C@@H]7CO)O[C@@H]6CO)O[C@@H]5CO)O[C@@H]4CO)O[C@@H]3CO`, the Potency entry was “inactive”.

For `CCCCC(CC)COCC1CO1` (configuration not stated), the Potency result was “inactive”. For the compound `Nc1ncn([C@@H]2O[C@H](CO)[C@@H](O)[C@H]2O)c(=O)n1`, the Potency is 1.72 µM (active) and 2.98 µM (active). Regarding `CCOC(=O)C(C#N)=C(c1ccccc1)c1ccccc1`, the Potency entry is “inactive”.

As to `C[C@]12CCC(=O)C=C1CC[C@@H]1[C@@H]2C(=O)C[C@@]2(C)[C@H]1CC[C@]2(O)C(=O)CO`, the Potency result is “inactive”. For the compound `Nc1ccc(Nc2ccccc2)cc1`, the Potency was 42.8 µM (active) and 34.4 µM (active) and 48.6 µM (active). The same measure, in the same setting: as for `CCCCC(CC)COC(=O)c1ccc(N(C)C)cc1` (configuration not stated), the entry is “inactive”; as for `COc1cccc2c1C(=O)c1c(O)c3c(c(O)c1C2=O)C[C@@](O)(C(=O)CO)C[C@@H]3O[C@H]1C[C@H](N)[C@H](O)[C@H](C)O1`, 3.85 µM (active) and 11.9 µM (active); as for `C=C(C)C1CC=C(C)CC1` (configuration not stated), “inactive”. Still for that read-out and setting: next, `Nc1ccc(S(=O)(=O)Nc2cnc3ccccc3n2)cc1`: “inactive”; `CCCc1c(OCCCCc2nn[nH]n2)ccc(C(C)=O)c1O`: “inactive”. Still for that read-out and setting: next, `O=S(=O)(O)c1ccc(O)cc1`: “inactive”. On to `O=C1c2cccc(O)c2C(=O)c2c(O)cccc21`, for which the “activity change, negative = cytotoxicity” value is -14.2% [at 42.5 µM] (inactive). With `S=C(NC1CCCCC1)NC1CCCCC1`, the Potency entry is “inactive”. Still for that read-out and setting: as for `CCCCOCCOCCO`, the entry is “inactive”.

For the compound `C#C[C@]1(O)CC[C@H]2[C@@H]3CCc4cc(OC)ccc4[C@H]3CC[C@@]21C`, the Potency entry is “inactive”.

Consider `CC(C)(C)NC(=O)[C@H]1CC[C@H]2[C@@H]3CC[C@H]4NC(=O)C=C[C@]4(C)[C@H]3CC[C@]12C`, for which the Potency result was “inactive”.

In a further test the target is Nuclear receptor subfamily 1 group I member 2 (Homo sapiens) (UniProt O75469). Put plainly: Human pregnane X receptor (PXR) small molecule agonists, qHTS assay (AID 1346982). Also: nearly all actives have a fitted effect of over 35% in size. The settings on record: PXR-Luc HepG2, CYP3A4 luciferase reporter, 24 h; series mostly up to 92.4 µM; activation: at the top concentration. Summed up:
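HepG2 PXR-Luc reporter line, 5% charcoal-stripped FBS; 5 hr pre-incubation, compound (DMSO) 24 hr at 37 C/5% CO2; ONE-Glo 30 min RT; luminescence read-out.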
With `CCOCCOCCO`, the Potency result was “inactive”. Same read-out and setting: as for `CC1=CCC(C(C)(C)O)CC1` (configuration not stated), the figure is 54.8 µM (active) and inactive. As to `CC(=O)Oc1ccccc1C(=O)Nc1ncc([N+](=O)[O-])s1`, the Potency was 11.1 µM (active) and 2.11 µM (active).

As for `CC(=O)c1ccccn1`, the Potency result was “inactive”. On the same count and under the same terms, next, `Cc1cccc(N(C)C(=S)Oc2ccc3ccccc3c2)c1`: 17.2 µM (active) and 11.9 µM (active). In the case of `NC=O`, the “activation” value is 14.1% (inactive).

Consider `COc1ccc(OC)c(C(O)CNC(=O)CN)c1` (configuration not stated), for which the Potency entry is “inactive”. The same measure, in the same setting: next, `O=CCCCC=O`: “inactive”; `COc1ccc(C(=O)CC(=O)c2ccc(C(C)(C)C)cc2)cc1`: 65.8 µM (active) and inactive. Same read-out and setting: next, `Cc1[nH]c(=O)c(C#N)cc1-c1ccncc1`: 1.37 µM (active). For the compound `C#C[C@]1(O)CC[C@H]2[C@@H]3CCC4=Cc5oncc5C[C@]4(C)[C@H]3CC[C@@]21C`, the Potency was 30.6 µM (active) and 29.8 µM (active). `Nc1ncnc2nc[nH]c12`: the Potency is 27.3 µM (active) and inactive. On the same count and under the same terms, next, `O=C(COc1ccc(Cl)cc1)N1CCN(Cc2ccc3c(c2)OCO3)CC1`: 34.4 µM (active) and inactive; `Cc1c(C(N)=O)cc([N+](=O)[O-])cc1[N+](=O)[O-]`: “inactive”. Take `O=Cc1ccccc1O`: the “activation” value was 10.2% (inactive). With `C[Si](C)(C)O[Si](C)(C)C`, the Potency was 68.2 µM (active) and inactive. Still for that read-out and setting: next, `O=C(O)c1ccccc1Nc1cccc(C(F)(F)F)c1`: 30.6 µM (active) and inactive; `CN(C)CCN(Cc1cccs1)c1ccccn1`: 20 µM (active) and inactive; `O=C(/C=C/c1ccccc1)OCc1ccccc1`: “inactive”. With `CCCC(=O)O`, the Potency entry is “inactive”.

With `C[C@]12CC[C@H]3[C@@H](CCC4=CC(=O)CC[C@@]43C)[C@@H]1CC[C@@H]2C(=O)CO`, the Potency is 21.7 µM (active) and inactive. Same read-out and setting: as for `OC[C@H]1O[C@@H]2O[C@H]3[C@H](O)[C@@H](O)[C@@H](O[C@H]4[C@H](O)[C@@H](O)[C@@H](O[C@H]5[C@H](O)[C@@H](O)[C@@H](O[C@H]6[C@H](O)[C@@H](O)[C@@H](O[C@H]7[C@H](O)[C@@H](O)[C@@H](O[C@H]8[C@H](O)[C@@H](O)[C@@H](O[C@H]1[C@H](O)[C@H]2O)O[C@@H]8CO)O[C@@H]7CO)O[C@@H]6CO)O[C@@H]5CO)O[C@@H]4CO)O[C@@H]3CO`, the entry is “inactive”; as for `CCCCC(CC)COCC1CO1` (configuration not stated), “inactive”.

On to `Nc1ncn([C@@H]2O[C@H](CO)[C@@H](O)[C@H]2O)c(=O)n1`, for which the Potency is 4.33 µM (active) and 10.6 µM (active). Same read-out and setting: next, `CCOC(=O)C(C#N)=C(c1ccccc1)c1ccccc1`: 24.3 µM (active) and 11.9 µM (active).

Take `C[C@]12CCC(=O)C=C1CC[C@@H]1[C@@H]2C(=O)C[C@@]2(C)[C@H]1CC[C@]2(O)C(=O)CO`: the “activation” value was 2.57% [at 42.5 µM] (inactive). `Nc1ccc(Nc2ccccc2)cc1`: the Potency is 24.1 µM (active) and 19.3 µM (active) and 34.4 µM (active).

For the compound `CCCCC(CC)COC(=O)c1ccc(N(C)C)cc1` (configuration not stated), the Potency entry is “inactive and 54.5 µM (active)”. The same measure, in the same setting: as for `COc1cccc2c1C(=O)c1c(O)c3c(c(O)c1C2=O)C[C@@](O)(C(=O)CO)C[C@@H]3O[C@H]1C[C@H](N)[C@H](O)[C@H](C)O1`, the entry is “inactive”; as for `C=C(C)C1CC=C(C)CC1` (configuration not stated), “inactive”. The same measure, in the same setting: next, `Nc1ccc(S(=O)(=O)Nc2cnc3ccccc3n2)cc1`: “inactive”. The same measure, in the same setting: as for `CCCc1c(OCCCCc2nn[nH]n2)ccc(C(C)=O)c1O`, the figure is 61.1 µM (active) and inactive; as for `O=S(=O)(O)c1ccc(O)cc1`, “inactive”. Consider `O=C1c2cccc(O)c2C(=O)c2c(O)cccc21`, for which the “activation” value is -0.871% (inactive).

For `S=C(NC1CCCCC1)NC1CCCCC1`, the Potency is 26.8 µM (active) and 19.3 µM (active). For the compound `CCCCOCCOCCO`, the Potency entry is “inactive”. With `C#C[C@]1(O)CC[C@H]2[C@@H]3CCc4cc(OC)ccc4[C@H]3CC[C@@]21C`, the Potency is 21.7 µM (active) and 18.8 µM (active).

On to `CC(C)(C)NC(=O)[C@H]1CC[C@H]2[C@@H]3CC[C@H]4NC(=O)C=C[C@]4(C)[C@H]3CC[C@]12C`, for which the Potency is 48.6 µM (active).
